Results filed as inconclusive are left out. A number with no mark means an inactive call. Calls of active or inactive are those of the source. Calls follow the shape of the dose curve; as a rule, active = well fitted inhibition curve with a large enough effect; inconclusive = small, poorly fitted or top-dose-only effect; inactive = no such curve, though single readings can be large or run the other way.
test: Primary qHTS for small molecule stabilizers of the endoplasmic reticulum resident proteome: Secreted ER Calcium Modulated Protein (SERCaMP) assay (AID 1508630); conditions: SH-SY5Y GLuc-SERCaMP (Gaussia luciferase released on ER calcium loss) secretion, thapsigargin, luminescence; series mostly up to 38.4 µM; activity change, negative = inhibition: at the top concentration
Excerpt: Assay Provider: Brandon K. Harvey Ph.D.
National Institute on Drug Abuse, National Institutes of Health, Baltimore, MD
Endoplasmic reticulum (ER) dysregulation is associated with human pathologies including neurodegenerative, cardiovascular, muscular, and diabetic conditions. Maintenance of ER calcium is critical for functions of the ER and its depletion can lead to loss of ER resident proteins, in a process termed exodosis. Therapeutic compounds capable of attenuating the redistribution of ER proteins under pathological conditions may slow or stop disease progression. To identify such compounds, we performed a quantitative high-throughput screen (qHTS) using the SERCaMP assay, which monitors secretion of ER resident proteins triggered by calcium depletion.
SERCaMP was initially developed as a reporter of ER calcium homeostasis using a Gaussia luciferase with a modified signal peptide and carboxy-terminus (GLuc-SERCaMP), modifications that confer secretion of the reporter in response to ER calcium depletion (Henderson et al., 2014). The assay was used to screen 9,501 compounds, including a collection of drugs approved by the FDA (US), EMA (EU), NHI (Japan), and HC (Canada) regulatory agencies (Huang et al., 2011). Since the SERCaMP reporter reflects the exodosis phenomenon (Trychta et al., 2018a), compounds identified in the screen have the potential to prevent exodosis by different mechanisms such as stabilizing ER calcium or augmenting ERS retrieval.
1. Henderson, M.J., Wires, E.S., Trychta, K.A., Richie, C.T., and Harvey, B.K. (2014). SERCaMP: a carboxy-terminal protein modification that enables monitoring of ER calcium homeostasis. Mol Biol Cell 25, 2828-2839.
2. Huang, R., Southall, N., Wang, Y., Yasgar, A., Shinn, P., Jadhav, A., Nguyen, D.T., and Austin, C.P. (2011). The NCGC pharmaceutical collection: a comprehensive resource of clinically approved drugs enabling repurposing and chemical genomics. Sci Transl Med 3, 80ps16.
3. Trychta, K.A., Back, S., Henderson, M.J., and Harvey, B.K. (2018a). KDEL Receptors Are Differentially Regulated to Maintain the ER Proteome under Calcium Deficiency. Cell Rep 25, 1829-1840 e1826.
SEQUENCE No. (1, 2, 3, etc.); […] (e.g., Cells, Incubation, Reagent, etc.); VALUE and DESCRIPTION.
1; Reagent; 5 uL; 1000 SH-SY5Y cells per wells
3; Compound; 23 nL; Control inhibitor / compound library
5; Reagent; 100 nM; Thapsigargin
7; Reagent; 1 uL; 0.5x coelenterazine
8; Detection; Luminescence; ViewLux imaging system
NOTES (numbers refer to sequence above)
1; SH-SY5Y human neuroblastoma cells stably expressing GLuc-SERCaMP (SH-SY5Y-GLuc-ASARTDL) cells were seeded in 1,536 well white tissue culture treated plates (Corning, Cat# 7464) in DMEM-high glucose-sodium pyruvate (ThermoFisher Scientific, Cat #10569) supplemented with 10% bovine growth serum (Hyclone), 10 U/ml penicillin (Gibco), 10 ug/ml streptomycin (Gibco), and 20 mM HEPES.
2; Assay plates were incubated for 5 hour at 37C in a humidified incubator containing 5% CO2.
3; qHTS libraries (23 nl, final concentrations of 1.53 uM, 7.67 uM, 38.3 uM) or controls (neutral control: DMSO, positive control: dantrolene) were added using a Kalypsis pin-tool Robotic System equipped with 1536 pinheads.
4; Cells were then incubated for 16 hours at 37C, 5% CO2.
5; Thapsigargin was added at 100 nM to deplete ER calcium stores.
6; Cells were incubated for 4 hour (37 °C, 5% CO2)
7; Gaussia luciferase in the medium was measured by adding 1 ul of 0.5x coelenterazine (final concentration 0.07x) prepared in Gaussia Luciferase Glow Assay Buffer (Pierce), without addition of the Cell Lysis Buffer Reagent.
8; Luminescence was measured using a ViewLux […] CCD imaging system (Perkin Elmer) equipped with clear filters. […] The same controls were also used for the calculation of the Z' factor, a measure of assay quality control, as previously described (Zhang et al., 1999). […]
% is scaled to controls: 0 for no effect and ±100 for the full control effect.

Row | SMILES | activity change, negative = inhibition | Potency
1 | OC(CCCN1CCCCC1)(c1ccccc1)c1ccccc1 | -26.6% | 
2 | CN1CC(=O)N2[C@H](c3ccc4c(c3)OCO4)c3[nH]c4ccccc4c3C[C@@H]2C1=O | 29.5% | 
3 | OC1(c2ccc(Cl)cc2)CCNCC1 | -31.4% | 
4 | Nc1ncnc2c1ncn2Cc1c(F)cccc1Cl | -16.1% | 
5 | Cc1cc(C(C)(C)C)c(O)c(C(C)(C)C)c1 | -24.4% | 
6 | NS(=O)(=O)c1cc(C(=O)NN2C[C@H]3[C@H]4CCC(C4)[C@H]3C2)ccc1Cl | -11.2% | 
7 | CCN(CC)CCN | -21.8% | 
8 | O=C1CCCc2c(O)cccc21 | -26.4% | 
9 | CC(NC(CCc1ccccc1)C(=O)O)C(=O)N1C(=O)N(C)CC1C(=O)O (stereo not given) | -19.7% | 
10 | Cc1ccc2ccc(Cl)cc2n1 | -19% | 
11 | CCN(CC)CCNC(=O)c1ccc(NS(C)(=O)=O)cc1 | -27.8% | 
12 | O=C1CC2(CCCC2)CC(=O)N1 | -17.6% | 
13 | CCOC(=O)OCC/C(SC(=O)OCC)=C(\C)N(C=O)Cc1cnc(C)nc1N | 8.37% | 
14 | O=C(OCC(O)CO)c1ccccc1Nc1ccnc2c(C(F)(F)F)cccc12 (stereo not given) | -16.1% | 
15 | Nc1nc2ccccc2n1Cc1ccc(F)cc1 | -5.33% | 
16 | CC(C)=CCC/C(C)=C/CC/C(C)=C/C(=O)OCC(=O)[C@@]1(O)CC[C@H]2[C@@H]3CCC4=CC(=O)C=C[C@]4(C)[C@H]3[C@@H](O)C[C@@]21C | 31% | 
17 | [O-][n+]1cccc(/C(Cl)=N/OC[C@@H](O)CN2CCCCC2)c1 | -27.1% | 
18 | CC1(C)O[C@@H]2C[C@H]3[C@@H]4C[C@H](F)C5=CC(=O)C=C[C@]5(C)[C@@]4(F)[C@@H](O)C[C@]3(C)[C@]2(C(=O)CO)O1 | 59.1% | 
19 | Cc1ccc(C(C)OC(=O)C2(C)CCC(C(=O)O)C2(C)C)cc1 (stereo not given) | -21.1% | 
20 | CC1(C)O[C@@H]2C[C@H]3[C@@H]4CCC5=CC(=O)C=C[C@]5(C)[C@@]4(F)[C@@H](O)C[C@]3(C)[C@]2(C(=O)CO)O1 | 54.4% | 

Row | SMILES | activity change, negative = inhibition | Potency
21 | O=c1[nH]c(=O)n([C@H]2O[C@H](CO)[C@@H](O)[C@@H]2O)cc1/C=C\Br | -18.7% | 
22 | Cc1ncc([N+](=O)[O-])n1C | -30% | 
23 | CCCCCOc1ccccc1/C(=C\SC)n1ccnc1 | 60.1% | 
24 | NS(=O)(=O)c1cc2c(cc1Cl)CN(C1CCCCC1)C2=O | -16.1% | 
25 | O=C(CCCCC(=O)Nc1c(I)cc(I)c(C(=O)O)c1I)Nc1c(I)cc(I)c(C(=O)O)c1I |  | inactive
26 | Cc1ccccc1C(=O)N1CC/C(=N\OS(=O)(=O)O)c2ccc(Cl)cc21 | 10.2% | 
27 | O=c1[nH]sc2cc(Cl)ccc12 | 122% | 
28 | C[C@@H]1C[C@H]2[C@@H]3CCC4=CC(=O)C=C[C@]4(C)[C@@]3(F)[C@@H](O)C[C@]2(C)[C@@]1(O)C(=O)COC(=O)c1ccncc1 | 22.8% | 
29 | CC(=O)N(CC(O)CO)c1c(I)c(C(=O)NCCO)c(I)c(C(=O)NCC(O)CO)c1I (stereo not given) | -19.6% | 
30 | CCCC(=O)O[C@]1(C(=O)COC(=O)CC)CC[C@H]2[C@@H]3CCC4=CC(=O)CC[C@]4(C)[C@H]3[C@@H](O)C[C@@]21C | 32.6% [at 21.6 µM] | 
31 | CCS(=O)(=O)c1ccc(OC)c(C(=O)OC)c1 | -12.1% | 
32 | CCOC(=O)C1=C(C)NC(C)=C(C(=O)OCC)C1c1ccccc1/C=C/C(=O)OC(C)(C)C | -14.1% | 
33 | C=C(C)C(=O)OCC(O)CO (stereo not given) | -11.8% | 
34 | O=C(O)C1CCC1 | -18.4% | 
35 | CCOC(=O)N1CCC(n2c(=O)[nH]c3cc(Cl)ccc32)CC1 | -5.84% | 
36 | CC(=O)OCC(=O)[C@@]1(O)[C@H](OC(C)=O)C[C@H]2[C@@H]3CCC4=CC(=O)C=C[C@]4(C)[C@@]3(F)[C@@H](O)C[C@@]21C | 11.9% | 
37 | Cc1cc(=O)oc2cc(O[C@@H]3SC[C@@H](O)[C@H](O)[C@H]3O)ccc12 | 17.2% | 
38 | CCCCC(CC)CNC(=O)CC(C)OC(=O)CCC(=O)O (stereo not given) | 8.44% | 
39 | COc1cc2c(cc1OC)CN(C(=O)[C@H](C)N[C@@H](CCc1ccccc1)C(=O)O)[C@H](C(=O)O)C2 | 3.95% | 
40 | COc1ccc(-n2nc(CCC(=O)N(C)O)cc2-c2ccc(Cl)cc2)cc1 | -25.4% | 

From PubChem BioAssay (NCATS)
